PubChem BioAssay
Active and inactive are the calls of the source.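 How the source made its calls, unless noted: active means inhibition at or above 50% at 10 µM; inactive means inhibition below 50%.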

Tests used:
[1] = inhibitors of TNFa-induced NFkB p65 translocation, primary screen, imaging, HUVEC, MLSMR starter and 10KST1 sets (AID 438;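 active means inhibition above 20% together with a positive visual image hit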;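 further: compound added about 3h40 before a 20 min TNFalpha stimulation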;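 on inhibition: signal is the nuclear over cytoplasmic p65 intensity ratio per well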); conditions: HUVEC TNFa-induced p65 nuclear translocation; cell count: measured here: nuclei count (cytotoxicity indicator), at 2.08 µM; inhibition: at 2 µM, stronger effect = higher value, 0% TNFa-plus-vehicle, 100% no-TNFa wells
[2] = inhibitors of mutant huntingtin aggregation, primary screen, imaging, exon1htt(103Q)mCFP cells, high-content imaging (AID 483;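 active means visual image review flags a hit and inhibition of aggregation exceeds 20%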;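 further: compound exposure lasted 3 days before fixation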;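 on nuclei count: percent of the per-plate median nuclei count of sample wells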); conditions: exon1htt(103Q)mCFP cell line, aggregate imaging, at 2 µM; inhibition of aggregation: stronger effect = higher value; nuclei count: measured here: cell count, toxicity
[3] = inhibitors of E-selectin induction by TNFa, primary screen, imaging, HUVEC, immunofluorescence, MLSMR starter and 10KST1 sets (AID 487;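 active means visually confirmed hit in the image check and inhibition above 20%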;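 on inhibition: signal is fraction of cell area covered by stained E-selectin grains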;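 on nuclei count: 100% = median nuclei count of all wells on the same plate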); conditions: HUVEC TNFalpha-induced E-selectin immunofluorescence imaging, at 2 µM; inhibition: stronger effect = higher value; nuclei count: measured here: cell number, toxicity
[4] = molecular target: Voltage-gated potassium channel subunit beta-2 (Rattus norvegicus) (UniProt P62483); experiment: KvBeta enzyme negative modulators, primary screen, biochemical, NADPH fluorescence (AID 622;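 active means fluorescence slope higher than the sample average by over 3 SD, cut at about -0.22 in these data, passing the limit was not always enough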;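 further: slope of raw intensity against log time taken from 70 to 1610 s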); conditions: recombinant KvBeta, 4-cyanobenzaldehyde reduction, at 10 µM, stronger effect = higher value
Sequence of Voltage-gated potassium channel subunit beta-2 (Rattus norvegicus) (P62483 whole entry, looked up): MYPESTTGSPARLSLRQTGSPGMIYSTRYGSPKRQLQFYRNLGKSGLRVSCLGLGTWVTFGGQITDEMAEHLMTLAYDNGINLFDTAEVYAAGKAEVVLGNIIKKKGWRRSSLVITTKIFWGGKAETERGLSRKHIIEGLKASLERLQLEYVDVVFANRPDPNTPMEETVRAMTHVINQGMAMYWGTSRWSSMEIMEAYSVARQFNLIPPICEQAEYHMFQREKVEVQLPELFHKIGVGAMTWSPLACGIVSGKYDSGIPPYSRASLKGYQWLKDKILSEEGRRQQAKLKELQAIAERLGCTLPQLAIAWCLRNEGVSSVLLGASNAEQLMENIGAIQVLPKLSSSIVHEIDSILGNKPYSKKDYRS

[5] = molecular target: Voltage-gated potassium channel subunit beta-2 (Rattus norvegicus) (UniProt P62483); experiment: KvBeta positive modulators, primary screen, biochemical, NADPH fluorescence (AID 623;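 active means NADPH fluorescence slope more negative than the mean of all samples by about 3 SD, 99.7% confidence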;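 further: fluorescence intensity change per second fitted from 20 to 320 s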); conditions: Recombinant KvBeta, NADPH fluorescence decrease slope, 10 min; at 10 µM; stronger effect = lower value
[6] = molecular target: Alpha-2C adrenergic receptor (Homo sapiens) (UniProt P18825); experiment: modulators of alpha2C/GIRK thallium flux, primary screen, cell-based, HEK293 alpha2C/GIRK1/2 (AID 624;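 active means fluorescence slope after compound addition differing from the mean of all screened samples at 99.7% confidence, in either direction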;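 further: slope of fluorescence ratio to pre-addition baseline per second over 15 to 24 s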); conditions: thallium flux BTC fluorescence, at 10 µM, actives lie on both sides
Sequence of Alpha-2C adrenergic receptor (Homo sapiens) (P18825 whole entry, looked up): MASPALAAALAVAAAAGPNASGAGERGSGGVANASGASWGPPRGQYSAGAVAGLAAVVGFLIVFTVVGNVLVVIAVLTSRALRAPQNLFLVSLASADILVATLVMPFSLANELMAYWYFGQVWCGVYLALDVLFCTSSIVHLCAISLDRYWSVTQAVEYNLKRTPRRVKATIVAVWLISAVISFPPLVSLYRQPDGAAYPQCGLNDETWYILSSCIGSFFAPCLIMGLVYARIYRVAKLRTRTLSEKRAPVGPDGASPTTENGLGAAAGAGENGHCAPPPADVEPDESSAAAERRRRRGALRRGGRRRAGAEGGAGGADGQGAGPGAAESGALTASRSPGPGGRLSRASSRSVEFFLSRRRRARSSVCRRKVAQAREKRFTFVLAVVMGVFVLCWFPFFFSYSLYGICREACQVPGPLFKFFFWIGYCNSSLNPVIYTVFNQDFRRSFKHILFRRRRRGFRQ

[7] = inhibitors of Sendai virus-induced IRF3 signaling, primary screen, TLR/RLR signaling modifier project, cell-based, Sendai virus stimulus, luciferase, 10K MLSCN set (AID 602276); conditions: HEK293 RL24 IRF3 luciferase reporter, at 10 µM, stronger effect = higher value;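 further: firefly luciferase from ISG56 promoter only with Renilla not read in this screen; 0% = Sendai virus plus DMSO and 100% = medium plus DMSO without virus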
[8] = inhibitors of poly I:C-induced TLR3 signaling, primary screen, cell-based, poly I:C stimulus, luciferase, 10K MLSCN set (AID 602277;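 active means inhibition of the reporter signal at or above 50%; inactive means inhibition below 50%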); conditions: HEK293-TLR3 RL24 IRF3 luciferase reporter, at 10 µM, stronger effect = higher value

SMILES | cell count [1] | inhibition [1] | inhibition of aggregation [2] | nuclei count [2] [%] | inhibition [3] | nuclei count [3] [%] | fluorescence slope [4] | NADPH fluorescence slope [5] | slope [6] | inhibition [7] | inhibition [8]
COc1ccc2cc(CN(CCO)C(=O)c3ccc(Br)cc3)c(=O)[nH]c2c1 | 333 | 5.3% (inactive) | -21.4% (inactive) | 119 | -33% (inactive) | 118 | -0.613 (inactive) | -4.6e-05 (inactive) | 0.00437 (inactive) | 11.6% (inactive) | 0.693% (inactive)
COc1ccc(C)cc1NC(=O)c1nc2nc(C)cc(C)n2n1 | 471 | 3.8% (inactive) | 5.2% (inactive) | 98.1 | -23.4% (inactive) | 124 | -0.297 (inactive) | 1.4e-06 (inactive) | 0.00674 (inactive) | 18.5% (inactive) | 9.03% (inactive)
CCOc1ccc(C2CC(c3ccccc3C)n3nc(N)nc3N2)cc1 (centres undefined) | 515 | 5% (inactive) | 30.8% (inactive) | 91.1 | -43.7% (inactive) | 90.1 | -0.586 (inactive) | 1.8e-05 (inactive) | 0.00699 (inactive) | 10.4% (inactive) | 25% (inactive)
COCCNC(=O)C(c1cccs1)N(C(=O)Cn1nnc2ccccc21)c1ccccc1 (centres undefined) | 385 | 5.9% (inactive) | 0.7% (inactive) | 98.9 | 24.6% (inactive) | 93.8 | -0.506 (inactive) | -1.1e-05 (inactive) | 0.00629 (inactive) | 10.7% (inactive) | 6.48% (inactive)
Cc1nnc(N(C)C(=O)c2cccnc2)s1 | 704 | -7.5% (inactive) | 8.5% (inactive) | 109 | -47.1% (inactive) | 109 | -0.547 (inactive) | 3.7e-05 (inactive) | 0.0062 (inactive) | -6.83% (inactive) | -1.4% (inactive)
COc1ccc(CCNC(=O)c2cnn3ccccc23)c(OC)c1OC | 779 | -4.5% (inactive) | -37.7% (inactive) | 108 | -59.3% (inactive) | 115 | -0.558 (inactive) | -4.4e-06 (inactive) | 0.00687 (inactive) | 1.42% (inactive) | -10.8% (inactive)
CCCCSc1nc(CCC)cc(=O)[nH]1 | 383 | -0.3% (inactive) | -4% (inactive) | 98.2 | 3.8% (inactive) | 116 | -0.34 (inactive) | 5.5e-06 (inactive) | 0.00636 (inactive) | 5.02% (inactive) | 2.79% (inactive)
Cc1ccc2[nH]c(=O)c(C(c3nnnn3CCc3ccccc3)N3CCOCC3)cc2c1 (centres undefined) | 715 | -3.9% (inactive) | 1.1% (inactive) | 99 | -38.7% (inactive) | 95.6 | -0.482 (inactive) | -4.6e-05 (inactive) | 0.0072 (inactive) | 0.935% (inactive) | 26.5% (inactive)
CCOc1ccc(N(CC(=O)NC2CCCC(C)C2C)S(=O)(=O)c2c(C)noc2C)cc1 (centres undefined) | 872 | 4% (inactive) | 20.7% (inactive) | 131 | -33.2% (inactive) | 111 | -0.612 (inactive) | 7.5e-06 (inactive) | 0.00653 (inactive) | 1.67% (inactive) | 38.3% (inactive)
CC(=O)CCc1ccc(OCCCCn2cncn2)cc1 | 513 | 6.8% (inactive) | 15.6% (inactive) | 92.1 | -58.4% (inactive) | 116 | -0.625 (inactive) | -1.7e-05 (inactive) | 0.00807 (inactive) | 1.5% (inactive) | -5.67% (inactive)
Cn1c(=O)cc(OCCCC(=O)N2CCCCC2)c2ccccc21 | 372 | 8.3% (inactive) | -21.8% (inactive) | 96.2 | -22.3% (inactive) | 112 | -0.578 (inactive) | 1.8e-05 (inactive) | 0.00683 (inactive) | -4.34% (inactive) | 36.6% (inactive)
COC(=O)c1ccnc(/C=N/O)c1 | 715 | -2% (inactive) | -19.8% (inactive) | 112 | 11.2% (inactive) | 108 | -0.578 (inactive) | -2e-05 (inactive) | 0.00558 (inactive) | 15.5% (inactive) | 19.8% (inactive)
CN(C)CCCN1C(=O)c2oc3ccc(Cl)cc3c(=O)c2C1c1cccnc1 (centres undefined) | 611 | -3.3% (inactive) | -16.3% (inactive) | 112 | -27% (inactive) | 122 | -0.546 (inactive) | -5.3e-05 (inactive) | 0.00766 (inactive) | 13.5% (inactive) | 39% (inactive)
CS(=O)(=O)Nc1ccccc1C(=O)O | 363 | -2.1% (inactive) | -4.3% (inactive) | 113 | -81.2% (inactive) | 121 | -0.411 (inactive) | -2.7e-05 (inactive) | 0.00253 (inactive) | 11.5% (inactive) | 33% (inactive)
O=C1NC(c2ccco2)Nc2ccccc21 (centres undefined) | 694 | -50% (inactive) | -23.8% (inactive) | 102 | -84.8% (inactive) | 107 | -0.344 (inactive) | 1.4e-05 (inactive) | 0.00562 (inactive) | -17.2% (inactive) | 99.3% (active)
COc1ccc(-c2nc(C)c(C(C)=O)n2O)cc1OC | 385 | 2.7% (inactive) | 3.6% (inactive) | 102 | -127% (inactive) | 106 | -0.355 (inactive) | -2.6e-05 (inactive) | 0.00569 (inactive) | -2.76% (inactive) | 10.1% (inactive)
COC(=O)c1cc2ccsc2n1CC(=O)N(C)c1ccccc1 | 623 | -15.1% (inactive) | -8.1% (inactive) | 117 | -29.3% (inactive) | 92.2 | -0.261 (inactive) | 4.1e-06 (inactive) | 0.00481 (inactive) | 13.3% (inactive) | 22.7% (inactive)
COc1cc(OC)c(OC)cc1CN(C)CCc1ccccn1 | 756 | -17% (inactive) | -20.8% (inactive) | 115 | -114% (inactive) | 109 | -0.356 (inactive) | -7.4e-05 (inactive) | 0.00545 (inactive) | 13.6% (inactive) | 37.3% (inactive)
COc1cccc(C2CC(c3ccc(C)cc3)Nc3nc(N)nn32)c1 (centres undefined) | 538 | 2.3% (inactive) | 23.1% (inactive) | 102 | 28% (inactive) | 101 | -0.564 (inactive) | 4e-05 (inactive) | 0.0074 (inactive) | -7.82% (inactive) | 16.6% (inactive)
Cc1nc(C)c2c(c1C(F)(F)F)-c1ccccc1C2(F)F | 397 | 3.9% (inactive) | -0.1% (inactive) | 108 | -30.7% (inactive) | 107 | -0.454 (inactive) | -8.2e-06 (inactive) | 0.00655 (inactive) | -9.52% (inactive) | 98.9% (active)
COC(=O)Cn1c(=NC(=O)CSCC(=O)Nc2cc(C)on2)sc2ccccc21 | 610 | -6.9% (inactive) | 2.6% (inactive) | 112 | 1.2% (inactive) | 111 | -0.417 (inactive) | -6.3e-05 (inactive) | 0.00506 (inactive) | 11.1% (inactive) | 28.1% (inactive)
Clc1ccccc1OCCCCn1ccnc1 | 425 | -0.2% (inactive) | -10.9% (inactive) | 97.3 | 14.5% (inactive) | 106 | -0.464 (inactive) | -5.3e-05 (inactive) | 0.0106 (active) | -3.32% (inactive) | 5.03% (inactive)
CC(C)c1nnc(NC(=O)Cc2cccs2)s1 | 640 | 3.4% (inactive) | 8.9% (inactive) | 114 | -47.3% (inactive) | 105 | -0.513 (inactive) | -1.8e-05 (inactive) | 0.00736 (inactive) | 0.388% (inactive) | 22.9% (inactive)
O=C(Nc1cccc(NC(=O)c2ccco2)c1)c1ccc2c(c1)OCO2 | 696 | -6.1% (inactive) | -10.2% (inactive) | 108 | -70.1% (inactive) | 121 | -0.418 (inactive) | 2.7e-06 (inactive) | 0.00264 (inactive) | 7.09% (inactive) | -29.5% (inactive)
Cc1cc2ncn(S(=O)(=O)c3ccc(S(=O)(=O)N4CCOCC4)cc3)c2cc1C | 311 | -3.3% (inactive) | 0.7% (inactive) | 93.4 | -98.8% (inactive) | 113 | -0.518 (inactive) | 1.7e-05 (inactive) | 0.00432 (inactive) | -0.351% (inactive) | 3.91% (inactive)
COc1ccccc1N1CCN(C(CNS(=O)(=O)c2cc(F)ccc2F)c2cccnc2)CC1 (centres undefined) | 557 | 7.2% (inactive) | -5.9% (inactive) | 96.7 | -5% (inactive) | 108 | -0.359 (inactive) | -5.8e-05 (inactive) | 0.00529 (inactive) | 9.38% (inactive) | 22.5% (inactive)
Cc1cc(S(=O)(=O)N(Cc2ccccc2)Cc2ccc(N(C)C)cc2)ccc1-n1cnnn1 | 793 | 3.3% (inactive) | -7.8% (inactive) | 94.8 | -58.8% (inactive) | 130 | -0.293 (inactive) | -5.5e-05 (inactive) | 0.00447 (inactive) | 15.7% (inactive) | 36.4% (inactive)
CCOC(=O)C1=C(N)OC2=C(C(=O)CC(C)(C)C2)C1c1ccoc1 (centres undefined) | 774 | -12.9% (inactive) | -14.6% (inactive) | 78.3 | -15.3% (inactive) | 110 | -0.418 (inactive) | -4e-05 (inactive) | 0.00368 (inactive) | 3.82% (inactive) | 7.84% (inactive)
CN1CCN(C(=O)C2(NC(=O)Nc3cccc(F)c3)CCCCC2)CC1 | 586 | -33.7% (inactive) | -14.5% (inactive) | 105 | -39.7% (inactive) | 109 | -0.596 (inactive) | -4.2e-05 (inactive) | 0.00664 (inactive) | 3.99% (inactive) | 3.07% (inactive)
